From PubChem BioAssay (NCI)
Compounds without any hit were thinned out: in the full panel of roughly 83,000, 20% have a hit.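 96-well plates, one dose, 48 hours. Percent growth reported; active if below 10.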 A number with no mark means an inactive call. Calls of active or inactive are those of the source.

Test system: SN12C renal
Test: NCI-60 one-dose screen, 48 h (100 = growth as untreated, 0 = no growth, -100 = all killed)
Details: 10 µM unless noted
Protocol: Growth inhibition of the SN12C human tumor cell line is measured as a screen for anti-cancer activity. Cells are grown in 96 well plates and exposed to the test compound for 48 hours. Compounds are tested at a single concentration, which is 10^-5 M for most compounds. The reported endpoint is percent growth (GI% or GIPRCNT), where numbers from 0 - 100% represent growth inhibition, and numbers from -100% - 0 represent cell death. For example, a value of 40 represents 60% growth inhibition. A value of 0 means no net growth occurred over the course of the experiment. A value of -40 indicates 40% of cells at the beginning of the experiment died by the end of the experiment. A value of -100 means all cells are dead at the end of the experiment.
NCI-60 Human Tumor Cell Lines Screen was performed using the standard one-dose NCI protocol, which is described in more detail at https://dtp.cancer.gov/discovery_development/nci-60/default.htm.
Compounds with GIPRCNT values below 10 were considered active. Activity score was based on GIPRCNT using the following formula: […]
Score is 0 for GIPRCNT values of 100 or above, 50 for GIPRCNT values of 0, and 100 for GIPRCNT values of -100.

| Compound | growth |
| --- | --- |
| CC(CCC#N)(CCC#N)C(=O)c1ccccc1 | 102% |
| O=C(O)c1ccc(OCc2ccccc2)cc1 | 98.2% |
| C=CCC(OC(C)=O)c1ccc(C(C)C)cc1 (stereo not given) | 104% |
| CC(=O)c1cccc(N(C)S(=O)(=O)c2ccc(C)cc2)c1 | 103% |
| Nc1ncc([N+](=O)[O-])cn1 | 101% |
| COC1OC(C(O)C(O)CO)C(O)C(O)C1O (stereo not given) | 94.1% |
| O=c1cc(C(F)(F)F)[nH]c(=S)[nH]1 | 95% |
| C=C1CC2(OC1=O)C(=O)N(C)c1ccc(I)cc12 (stereo not given) | -12% (active) |
| C=CC(C)C(C)(C)O (stereo not given) | 109% |
| Cc1cc2nc(C)c(C)nc2cc1C | 115% |
| CC(=O)c1cccc(NS(=O)(=O)c2ccc(C)cc2)c1 | 89.1% |
| COC(=O)Cc1cc(COC(C)=O)ccc1C | 114% |
| Cc1ccc(NCN2C(=O)c3ccccc3C2=O)c(C)n1 | 111% |
| O=C(NCc1ccco1)Nc1cccc2c(NC(=O)NCc3ccco3)cccc12 | 33.9% [100 µM] |
| NCCCN1CCCC1=O | 97.5% |
| COc1ccc2c(c1)Nc1ccccc1S2 | 107% |
| COc1cc2c(c(OC)c1OC)-c1ccc(SC)c(=O)cc1[C@@H](NC1OC(CO)C(O)C(O)C1O)CC2 (stereo not given in full) | 33.6% |
| CC(C)(CC(=O)O)CC(=O)O | 97.2% |
| Cc1ccccc1NC(=O)Oc1ccc(Cl)cc1C(=O)c1ccccc1 | 88.2% |
| CCCOCc1cn[nH]n1 | 105% |

| Compound | growth |
| --- | --- |
| CCOC(=O)C(C#N)=C1CCN(C)CC1 | 97% |
| CC1(C)OC(=O)CC1=O | 105% |
| CCC(=O)C1C(=O)c2ccccc2C1=O | 109% |
| COCC(N)=O | 108% |
| O=C(O)c1ccccc1Cc1ccc2c(c1)CCCC2 | 102% |
| CCCCN(C(=O)CC)c1ccccc1 | 99.3% |
| CC(C)C(=O)OCCOc1ccc(C(C)(C)C)cc1 | 89.4% |
| CC(=O)NCNC(C)=O | 109% |
| CCOc1ccc(C(=O)O)cc1 | 113% |
| C=CCOc1ccc(Cl)cc1Cl | 105% |
| CC(CC(CCC(=O)O)(c1ccccc1)c1ccccc1)N(C)C (stereo not given) | 99.2% |
| O=C(O)c1cc(I)ccc1O | 95.3% |
| OC1Cc2ccccc2C1 | 104% |
| Cc1ccc2[nH]c3ccccc3c2c1 | 109% |
| CCOC(=O)C(=O)CC(=O)c1ccccc1 | 100% |
| C/C=C/C1OCC(CC)C(CCC)O1 (stereo not given) | 99.5% |
| CC(C)NC(=O)OCc1c(COC(=O)NC(C)C)c(-c2ccc(Cl)cc2)n2c1CCC2 | 38.2% |
| Cn1c(=O)c2[nH]c(CC(=O)O)nc2n(C)c1=O | 104% |
| N#C/C(=C\c1ccc(C#N)cc1)C(=O)c1ccccc1 | 95.7% |
| O=C(O)CSCC(=O)Nc1cc(C(F)(F)F)ccc1Cl | 102% |
